In PubChem BioAssay (Tox21):
The source made the active and inactive calls. A call without a number means that no potency is given here. Calls come from the whole dose curve.

What follows are compounds tested against Muscarinic acetylcholine receptor M1 (Homo sapiens) (UniProt P11229) (assay: Cholinergic receptor muscarinic 1 (CHRM1) small molecule agonists, cell-based qHTS assay (AID 1963589; note: nearly all actives have a fitted effect of over 35% in size)). Conditions: CHRM1-CHO cells, agonist mode, calcium flux fluorescence; series mostly up to 76.8 µM.
Muscarinic acetylcholine receptor M1 (Homo sapiens), sequence (P11229 whole entry, looked up): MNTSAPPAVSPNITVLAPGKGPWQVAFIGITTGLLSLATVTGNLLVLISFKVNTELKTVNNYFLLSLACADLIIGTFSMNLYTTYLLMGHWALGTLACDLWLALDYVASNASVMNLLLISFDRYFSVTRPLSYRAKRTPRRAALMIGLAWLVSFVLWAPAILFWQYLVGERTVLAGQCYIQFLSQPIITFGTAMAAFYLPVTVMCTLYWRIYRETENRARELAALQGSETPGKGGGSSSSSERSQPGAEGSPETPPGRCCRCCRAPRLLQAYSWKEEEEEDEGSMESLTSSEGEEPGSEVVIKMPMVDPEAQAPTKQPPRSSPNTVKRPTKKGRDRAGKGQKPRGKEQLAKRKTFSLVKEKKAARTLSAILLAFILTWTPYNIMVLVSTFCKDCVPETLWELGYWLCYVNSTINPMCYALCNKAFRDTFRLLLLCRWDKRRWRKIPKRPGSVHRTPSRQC
Description: National Center for Advancing Translational Sciences [NCATS]
Division of Preclinical Innovation [DPI]
U.S. Environmental Protection Agency [EPA]
National Institutes of Environmental Health Sciences [NIEHS]
National Toxicology Program [NTP]
U.S. Food and Drug Administration [FDA]
The CHRM1 is a muscarinic receptor. This receptor plays a crucial role in learning and memory processes and has long been identified as a promising therapeutic target for the improvement of cognitive decline in Alzheimer's disease (AD). The CHRM1-CHO cell line stably expressing human muscarinic acetylcholine receptor M1 (CHRM1) can be used for screening agonists and antagonists of interactions between CHRM1 and its ligands. The CHRM1-CHO Calcium Flux Assay is a homogeneous fluorescence-based assay for detecting the intracellular calcium level using FDSS kinetic plate reader system.
CHRM1-CHO cells were dispensed at 1000 cells/3uL/well in 1536-well black-clear bottom plates using a Multidrop Dispenser. After the assay plates were incubated at a 37 C/5% CO2 incubator for 18 h, 3 uL of Dye Loading Buffer was transferred to the assay plate by a Flying Reagent Dispenser. The assay plates were incubated at 37 C for 1h. For agonist mode, 23 nL of compounds dissolved in DMSO, positive controls or DMSO only was transferred to the assay plate by a pin tool. […] Each test compound was measured at 15 concentrations in three independent runs.
Potency is the fitted concentration of half-maximal effect.

Structure (SMILES)	Potency
C[C@]12CC[C@@H]3c4ccc(O)cc4C[C@@H](CCCCCCCCCS(=O)CCCC(F)(F)C(F)(F)F)[C@H]3[C@@H]1CC[C@@H]2O (stereo not given in full)	inactive
CC(C)=CCCC(C)CCO (stereo not given)	inactive
CCCC[P+](CCCC)(CCCC)CCCC	inactive
C/C=C/c1ccc(OCC)c(O)c1	inactive
c1ccc2scnc2c1	inactive
O=c1c(O)c(-c2ccc(O)c(O)c2)oc2cc(O)cc(O)c12	inactive
CCCCCCCCC/C=C/CC1CC(=O)OC1=O (stereo not given)	inactive
C[Si](C)(C)N[Si](C)(C)C	inactive
Nc1nc2ncc(CNc3ccc(C(=O)N[C@@H](CCC(=O)O)C(=O)O)cc3)nc2c(=O)[nH]1	inactive
O=C(O)CCC(=O)O	inactive
CCCCC(CC)COC(=O)CS (stereo not given)	inactive
O=C(O)CCCC(=O)O	inactive
C[Si]1(C)O[Si](C)(C)O[Si](C)(C)O[Si](C)(C)O1	inactive
C=Cc1ccc(C)cc1	inactive
CC(=O)Nc1ccc2c(c1)Cc1cc(NC(C)=O)ccc1-2	inactive
C=C(C)C(=O)OCC(C)O (stereo not given)	inactive
O=[N+]([O-])C(CO)(CO)CO	inactive
CCNC(=S)NCC	inactive
c1ccc2cc3c(ccc4ccccc43)cc2c1	inactive
C=CCOC(=O)c1ccccc1C(=O)OCC=C	inactive

Structure (SMILES)	Potency
CCCCC(CC)COC(=O)c1ccc(C(=O)OCC(CC)CCCC)cc1 (stereo not given)	inactive
O=C(O)[C@H](O)[C@@H](O)[C@H](O)[C@H](O)CO	inactive
CC(C)(CO)COC(=O)C(C)(C)CO	inactive
CCCOC(=O)NCCCN(C)C	inactive
Cc1cc(C)c(O)c(C)c1	inactive
CCCCCCCCCCCCCC[N+](C)(C)C	10.7 µM (active)
ClC1=C(Cl)C(Cl)(Cl)C(Cl)=C1Cl	inactive
OC[C@@H](O)[C@@H](O[C@@H]1O[C@H](CO)[C@H](O)[C@H](O)[C@H]1O)[C@H](O)[C@@H](O)CO	inactive
CC(C)(CO)CO	inactive
C=CCCCCCCCCCC	inactive
CCc1cc(C(N)=S)ccn1	inactive
O=C(O)c1cccc(C(=O)O)c1	inactive
CN(C)c1ccc(C(=C2C=CC(=[N+](C)C)C=C2)c2ccccc2)cc1	inactive
CC(=O)Oc1c(C)c(C)c2c(c1C)CC[C@@](C)(CCC[C@H](C)CCC[C@H](C)CCCC(C)C)O2	inactive
O=C(O)c1[nH]n(-c2ccc(S(=O)(=O)O)cc2)c(=O)c1N=Nc1ccc(S(=O)(=O)O)cc1	inactive
c1ccc2[nH]cnc2c1	inactive
C=CCOC(=O)CC(C)C	inactive
CCOC(=O)C(C#N)=C(c1ccccc1)c1ccccc1	inactive
N[C@@H](Cc1cc(I)c(Oc2cc(I)c(O)c(I)c2)c(I)c1)C(=O)O	inactive
CCCCCC1=CCCC1=O	inactive
